This passage reports inhibition results from PubChem BioAssay AID504357 (The Scripps Research Institute Molecular Screening Center, 2011).

By inhibition is commonly meant the drop in the measured response relative to a control, in per cent.

Structures are written as SMILES. About 700 (0.21%) of roughly 340,000 compounds were called active. Many of the other results were omitted from the sample, so actives are more common in it than they were. Values without a mark were called inactive. No stated cut-off is given here; in the data, active means inhibition above about 22% (passing the limit was not always enough); inactive means the rest.

This experiment deals with Mu-type opioid receptor (Homo sapiens) + Delta-type opioid receptor (Homo sapiens) (UniProt P35372+P41143). As to the kind of experiment: OPRM1-OPRD1 heterodimer inverse agonism – cell-based, luminescence, primary screen (AID 504357).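 Further: 0% = cells with DMSO and 100% = wells without cells with DMSO.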 As to conditions: cell-based MOR-DOR heterodimer luminescence, at 9.3 µM, active compounds read high.
Chain of Mu-type opioid receptor (Homo sapiens) + Delta-type opioid receptor (Homo sapiens) (P35372 whole entry, looked up): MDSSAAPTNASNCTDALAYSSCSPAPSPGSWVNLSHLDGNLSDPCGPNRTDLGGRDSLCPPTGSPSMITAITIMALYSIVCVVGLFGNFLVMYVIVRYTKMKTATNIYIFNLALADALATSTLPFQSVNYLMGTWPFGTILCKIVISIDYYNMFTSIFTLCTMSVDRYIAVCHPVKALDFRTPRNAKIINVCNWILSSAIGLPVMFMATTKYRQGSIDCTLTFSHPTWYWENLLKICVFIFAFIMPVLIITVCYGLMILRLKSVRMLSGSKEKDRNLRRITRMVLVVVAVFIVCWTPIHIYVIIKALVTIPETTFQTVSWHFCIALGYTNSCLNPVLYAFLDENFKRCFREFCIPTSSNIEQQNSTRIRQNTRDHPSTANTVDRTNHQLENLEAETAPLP
Chain of Mu-type opioid receptor (Homo sapiens) + Delta-type opioid receptor (Homo sapiens) (P41143 whole entry, looked up): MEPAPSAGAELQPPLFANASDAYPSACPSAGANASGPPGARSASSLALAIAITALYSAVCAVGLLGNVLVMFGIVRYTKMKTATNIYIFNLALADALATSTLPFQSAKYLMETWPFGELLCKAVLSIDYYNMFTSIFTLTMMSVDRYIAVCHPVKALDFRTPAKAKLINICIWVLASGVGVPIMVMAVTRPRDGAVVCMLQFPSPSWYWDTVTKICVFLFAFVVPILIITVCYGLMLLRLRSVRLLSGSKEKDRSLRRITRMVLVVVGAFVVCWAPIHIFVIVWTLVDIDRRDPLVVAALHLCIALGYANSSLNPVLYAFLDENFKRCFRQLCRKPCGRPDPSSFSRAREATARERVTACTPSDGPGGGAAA
Turning to `CCOC(=O)c1c(N)n(Cc2ccccc2)c2nc3ccccc3nc12`, the inhibition is 37% (active).

On to `CCOC(=O)c1c(N)n(CCN2CCOCC2)c2nc3ccccc3nc12`, for which the inhibition was 30.9% (active). Take `COc1cc(Cn2c(N)c(C(=O)NCc3ccco3)c3nc4ccccc4nc32)cc(OC)c1OC`: the inhibition was 1.03%. The value for `COC(=O)C1=C(c2ccc(F)cc2OCc2ccccc2)C[C@@H]2CC[C@H]1N2C(=O)NCc1ccc2[nH]ccc2c1` was -2.75%.

As to `CC(=NCc1ccc2c(c1)OCO2)c1c(O)[nH]c(=O)[nH]c1=O`, the inhibition is -10.5%. In the case of `CN(C)CC1CCCCC1=O` (stereo not given), the inhibition is 10.9%. Consider `CC(C)Nc1nc(Cl)nc(NC(C)C)n1`, for which the inhibition is 6.88%. In the case of `O=C(OCCN1CCOCC1)C1(c2ccccc2)CCCC1`, the inhibition is 1.05%. Next, `CC(=O)OC1C2(CC3N4C(=O)C5(CO)SSC4(CC31O)C(=O)N5C)OC(C)C(C)(C)C2=O` (stereo not given): 102% (active). With `Cc1nn(-c2ccccc2)c(C)c1NC(=O)COC(=O)Cc1ccccc1`, the inhibition was 21%.

As for `CCC(=O)OC(Cc1ccccc1)(c1ccccc1)C(C)CN(C)C` (stereo not given), the inhibition was 8.03%. On to `CNCC(O)c1cc(F)c(OCc2ccccc2)c(OCc2ccccc2)c1F` (stereo not given), for which the inhibition is -9.33%.

In the case of `O=C(NC(c1ccc(Cl)cc1)P(=O)(Oc1ccccc1)Oc1ccccc1)OCc1ccccc1` (stereo not given), the inhibition is -3.43%. On to `CC/C(=N\NC(=O)c1ccccc1O)c1c(O)n(Cc2ccccc2)c(=O)[nH]c1=O`, for which the inhibition is 9.92%. `CC1=CC(=Cc2sc3ccccc3[n+]2C)C=C(C)O1`: the inhibition was 17.5% (active). The value for `CCC(=O)CC(c1ccc([N+](=O)[O-])cc1)c1c(O)c2ccccc2oc1=O` (stereo not given) was 14.4%. For the compound `CCc1nnc(NS(=O)(=O)c2ccc(N=Cc3c(O)n(-c4ccccc4)c(=O)[nH]c3=O)cc2)s1`, the inhibition is 14.4%. For the compound `Clc1ccc2nc3c(c(-c4ccccc4)c2c1)CNCC3`, the inhibition is 8.41%.

On to `CC(C)(C)c1ccc(OC(=O)N2CCCCC2)cc1`, for which the inhibition was -27.7%.

As for `CN(C)S(=O)(=O)c1cc(C(=O)N2CCC(C(=O)O)(c3ccccc3)CC2)ccc1Cl`, the inhibition is 19.2%.
